# According to article PMC7862700, “An all-to-all approach to the identification of sequence-specific readers for epigenetic DNA modifications on cytosine”:
# Key:
# Experiment in all cases: DAPPL (digital affinity profiling via proximity ligation, sequencing); 10 mM Tris-HCl pH 7.5, 50 mM NaCl, 1 mM DTT, 4% glycerol, room temperature, 30 min; GST-TFs on glutathione beads, 16-mer random dsDNA library, 0.1% formaldehyde crosslink after washing; high values mean tight binding
# Conditions in all cases: protein: recombinant; tags: N-terminal GST; dsDNA, one strand shown
# FLI1 = target: T1, FLI1 (Homo sapiens, UniProt Q01543 1-452)
# T1 sequence: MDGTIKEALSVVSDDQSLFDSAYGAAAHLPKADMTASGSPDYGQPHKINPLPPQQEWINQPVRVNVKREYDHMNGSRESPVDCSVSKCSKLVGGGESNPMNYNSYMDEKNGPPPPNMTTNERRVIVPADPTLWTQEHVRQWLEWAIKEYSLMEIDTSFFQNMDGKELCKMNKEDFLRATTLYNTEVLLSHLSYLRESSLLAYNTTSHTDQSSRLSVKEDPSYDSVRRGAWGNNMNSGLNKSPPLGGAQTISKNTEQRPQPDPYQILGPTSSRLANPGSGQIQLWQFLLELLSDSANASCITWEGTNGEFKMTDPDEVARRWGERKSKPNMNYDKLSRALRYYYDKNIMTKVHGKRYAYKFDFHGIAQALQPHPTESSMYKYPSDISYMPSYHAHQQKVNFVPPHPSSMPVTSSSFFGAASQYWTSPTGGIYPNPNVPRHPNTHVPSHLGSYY
# Outline: (§1)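 Sequencing on an Illumina NextSeq500 followed washing, crosslinking with 0.1% formaldehyde, proximity ligation (BsaI/T4 ligase, 1 h, 37 °C) and PCR amplification of pools that had been incubated for 30 min at room temperature with 200 nmole of a random double-stranded 16-mer DNA library in Tris/NaCl/DTT/glycerol buffer. Each pool held DNA-barcoded human transcription factors, expressed in yeast as GST fusions and captured on glutathione beads, plus a tag-only sample. Binding signal is a hexamer's read frequency for a factor divided by its frequency in the tag-only sample.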
# GABPA = target: T2, GABPA (Homo sapiens, UniProt Q06546 1-454)
# T2 sequence: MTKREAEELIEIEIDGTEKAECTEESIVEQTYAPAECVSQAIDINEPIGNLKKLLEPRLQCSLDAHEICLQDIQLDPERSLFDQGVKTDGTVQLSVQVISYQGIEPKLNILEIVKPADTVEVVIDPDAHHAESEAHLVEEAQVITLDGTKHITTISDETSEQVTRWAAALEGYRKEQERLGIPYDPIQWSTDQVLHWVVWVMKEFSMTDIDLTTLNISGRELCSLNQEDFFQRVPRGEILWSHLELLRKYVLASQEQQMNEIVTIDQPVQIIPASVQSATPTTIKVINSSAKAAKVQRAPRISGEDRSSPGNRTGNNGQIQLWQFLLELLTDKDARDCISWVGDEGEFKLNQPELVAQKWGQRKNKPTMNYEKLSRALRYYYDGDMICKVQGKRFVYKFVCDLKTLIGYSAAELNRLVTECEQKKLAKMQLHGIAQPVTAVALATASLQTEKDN
# Outline: as §1
# ERG = target: T3, ERG (Homo sapiens, UniProt P11308 1-479)
# T3 sequence: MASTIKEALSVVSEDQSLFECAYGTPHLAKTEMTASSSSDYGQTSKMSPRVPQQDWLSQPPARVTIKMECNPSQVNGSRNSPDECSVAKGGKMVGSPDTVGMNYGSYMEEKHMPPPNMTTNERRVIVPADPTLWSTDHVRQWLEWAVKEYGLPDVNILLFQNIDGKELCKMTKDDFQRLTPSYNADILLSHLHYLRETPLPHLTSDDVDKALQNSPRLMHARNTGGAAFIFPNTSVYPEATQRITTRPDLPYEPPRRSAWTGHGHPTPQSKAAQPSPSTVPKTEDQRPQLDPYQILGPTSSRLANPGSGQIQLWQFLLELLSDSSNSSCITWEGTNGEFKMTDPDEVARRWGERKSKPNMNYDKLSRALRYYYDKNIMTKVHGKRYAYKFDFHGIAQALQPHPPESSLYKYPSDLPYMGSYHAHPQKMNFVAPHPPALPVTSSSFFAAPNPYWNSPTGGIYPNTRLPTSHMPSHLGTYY
# Outline: as §1
# ELF1 = ELF1 (Homo sapiens, UniProt P32519 1-619)
# Outline: as §1
# EHF = target: T4, EHF (Homo sapiens, UniProt Q9NZC4 1-300)
# T4 sequence: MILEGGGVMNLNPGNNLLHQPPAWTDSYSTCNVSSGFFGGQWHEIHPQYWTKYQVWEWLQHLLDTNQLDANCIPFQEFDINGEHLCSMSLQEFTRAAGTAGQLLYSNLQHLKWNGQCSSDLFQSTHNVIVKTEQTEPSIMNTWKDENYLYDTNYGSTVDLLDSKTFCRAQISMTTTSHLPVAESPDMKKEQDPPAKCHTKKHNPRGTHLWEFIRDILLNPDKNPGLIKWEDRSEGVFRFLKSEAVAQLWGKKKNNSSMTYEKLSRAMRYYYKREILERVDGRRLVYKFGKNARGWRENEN
# Outline: as §1
# SPI1 = SPI1 (Homo sapiens, UniProt P17947 1-270)
# Outline: as §1
# SPIB = SPIB (Homo sapiens, UniProt Q01892 1-262)
# Outline: as §1
# ELK3 = target: T5, ELK3 (Homo sapiens, UniProt P41970 1-407)
# T5 sequence: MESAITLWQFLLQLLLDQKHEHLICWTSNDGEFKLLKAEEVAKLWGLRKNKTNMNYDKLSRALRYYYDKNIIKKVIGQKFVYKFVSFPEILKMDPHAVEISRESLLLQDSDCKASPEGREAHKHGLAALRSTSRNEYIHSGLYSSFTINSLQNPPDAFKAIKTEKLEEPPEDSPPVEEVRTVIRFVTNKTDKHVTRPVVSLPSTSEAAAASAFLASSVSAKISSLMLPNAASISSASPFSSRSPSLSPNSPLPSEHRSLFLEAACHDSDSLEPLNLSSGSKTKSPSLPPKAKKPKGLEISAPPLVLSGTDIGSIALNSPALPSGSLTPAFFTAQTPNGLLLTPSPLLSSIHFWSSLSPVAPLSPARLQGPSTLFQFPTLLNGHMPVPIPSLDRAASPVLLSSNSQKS
# Outline: as §1
# FEV = target: T6, FEV (Homo sapiens, UniProt Q99581 1-238)
# T6 sequence: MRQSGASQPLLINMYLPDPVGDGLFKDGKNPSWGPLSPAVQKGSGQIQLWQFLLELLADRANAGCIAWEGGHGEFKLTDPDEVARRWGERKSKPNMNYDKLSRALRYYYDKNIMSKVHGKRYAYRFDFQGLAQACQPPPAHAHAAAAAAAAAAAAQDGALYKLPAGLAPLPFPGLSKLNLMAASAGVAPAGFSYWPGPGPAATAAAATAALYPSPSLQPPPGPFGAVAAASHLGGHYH
# Outline: as §1
# ETV5 = ETV5 (Homo sapiens, UniProt P41161 1-510)
# Outline: as §1
# SPIC = target: T7, SPIC (Homo sapiens, UniProt Q8N5J4 1-248)
# T7 sequence: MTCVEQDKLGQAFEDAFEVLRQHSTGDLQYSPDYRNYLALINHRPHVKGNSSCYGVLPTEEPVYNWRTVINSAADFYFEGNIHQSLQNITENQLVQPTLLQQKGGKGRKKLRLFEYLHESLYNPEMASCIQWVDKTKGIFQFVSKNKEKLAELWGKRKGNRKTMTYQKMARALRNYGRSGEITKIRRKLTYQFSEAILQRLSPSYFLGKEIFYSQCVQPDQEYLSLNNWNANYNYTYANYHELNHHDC
# Outline: as §1
# ELF4 = ELF4 (Homo sapiens, UniProt Q99607 1-663)
# Outline: as §1
# ETV1 = ETV1 (Homo sapiens, UniProt P50549 1-477)
# Outline: as §1
# ERF = target: T8, ERF (Homo sapiens, UniProt P50548 1-548)
# T8 sequence: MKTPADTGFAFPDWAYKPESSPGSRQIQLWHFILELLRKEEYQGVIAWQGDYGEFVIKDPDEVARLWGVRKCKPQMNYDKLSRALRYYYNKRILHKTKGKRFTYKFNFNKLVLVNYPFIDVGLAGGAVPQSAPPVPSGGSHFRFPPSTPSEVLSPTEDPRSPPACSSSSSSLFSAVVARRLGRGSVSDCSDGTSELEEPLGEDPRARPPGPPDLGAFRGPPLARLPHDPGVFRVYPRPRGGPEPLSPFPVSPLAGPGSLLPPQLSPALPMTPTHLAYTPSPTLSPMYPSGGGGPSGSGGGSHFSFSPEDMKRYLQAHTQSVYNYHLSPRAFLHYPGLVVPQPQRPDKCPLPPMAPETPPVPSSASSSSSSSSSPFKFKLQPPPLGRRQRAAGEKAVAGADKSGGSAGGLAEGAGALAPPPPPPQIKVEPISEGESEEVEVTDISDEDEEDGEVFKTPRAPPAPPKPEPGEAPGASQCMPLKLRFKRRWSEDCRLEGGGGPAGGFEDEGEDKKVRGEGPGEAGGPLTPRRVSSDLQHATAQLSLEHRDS
# Outline: as §1
# ETV3L = target: T9, ETV3L (Homo sapiens, UniProt Q6ZN32 1-361)
# T9 sequence: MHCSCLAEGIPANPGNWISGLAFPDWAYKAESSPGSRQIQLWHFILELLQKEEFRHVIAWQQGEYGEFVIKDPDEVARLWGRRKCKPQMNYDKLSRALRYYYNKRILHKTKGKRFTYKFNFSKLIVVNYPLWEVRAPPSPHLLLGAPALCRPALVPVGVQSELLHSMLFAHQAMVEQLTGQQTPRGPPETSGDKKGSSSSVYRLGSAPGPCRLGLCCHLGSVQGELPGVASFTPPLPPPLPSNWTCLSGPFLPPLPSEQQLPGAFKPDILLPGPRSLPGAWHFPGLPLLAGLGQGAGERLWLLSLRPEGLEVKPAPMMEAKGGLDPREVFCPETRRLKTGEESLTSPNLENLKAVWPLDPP
# Outline: as §1
# ETS2 = target: T10, ETS2 (Homo sapiens, UniProt P15036 1-469)
# T10 sequence: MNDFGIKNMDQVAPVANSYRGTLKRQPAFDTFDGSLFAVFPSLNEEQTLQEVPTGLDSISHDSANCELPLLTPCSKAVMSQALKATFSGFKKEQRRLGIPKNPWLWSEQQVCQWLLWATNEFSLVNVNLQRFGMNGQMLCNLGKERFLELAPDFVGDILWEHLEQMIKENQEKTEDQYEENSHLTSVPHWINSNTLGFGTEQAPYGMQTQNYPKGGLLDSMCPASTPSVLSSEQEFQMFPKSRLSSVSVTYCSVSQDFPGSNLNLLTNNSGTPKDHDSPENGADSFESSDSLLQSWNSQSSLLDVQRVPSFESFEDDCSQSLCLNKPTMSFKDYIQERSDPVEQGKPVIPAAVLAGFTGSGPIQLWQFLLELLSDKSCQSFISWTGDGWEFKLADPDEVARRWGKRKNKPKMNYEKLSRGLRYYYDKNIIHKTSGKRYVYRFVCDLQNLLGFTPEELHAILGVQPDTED
# Outline: as §1
# ETV3 = target: T11, ETV3 (Homo sapiens, UniProt P41162-2 1-143)
# T11 sequence: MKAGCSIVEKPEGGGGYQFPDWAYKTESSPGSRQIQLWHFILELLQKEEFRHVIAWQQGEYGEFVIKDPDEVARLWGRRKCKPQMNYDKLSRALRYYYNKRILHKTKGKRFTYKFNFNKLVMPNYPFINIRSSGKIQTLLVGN
# Outline: as §1
# ETV6 = ETV6 (Homo sapiens, UniProt P41212 1-452)
# Outline: as §1
# Chain of ETV5 (P41161 whole entry): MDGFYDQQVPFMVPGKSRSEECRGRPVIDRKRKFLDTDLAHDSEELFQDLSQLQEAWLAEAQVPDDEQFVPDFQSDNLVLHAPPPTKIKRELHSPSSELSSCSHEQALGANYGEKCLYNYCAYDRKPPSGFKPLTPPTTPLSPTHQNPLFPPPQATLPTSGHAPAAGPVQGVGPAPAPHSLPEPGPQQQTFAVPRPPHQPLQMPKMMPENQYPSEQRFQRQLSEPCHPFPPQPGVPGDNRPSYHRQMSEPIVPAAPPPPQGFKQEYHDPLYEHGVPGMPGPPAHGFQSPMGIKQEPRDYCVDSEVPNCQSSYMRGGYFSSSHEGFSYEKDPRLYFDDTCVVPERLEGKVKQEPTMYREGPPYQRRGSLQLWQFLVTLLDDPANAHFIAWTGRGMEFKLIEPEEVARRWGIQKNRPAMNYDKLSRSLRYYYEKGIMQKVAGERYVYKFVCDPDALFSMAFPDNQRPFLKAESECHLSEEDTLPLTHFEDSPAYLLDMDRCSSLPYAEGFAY
# Chain of ELF4 (Q99607 whole entry): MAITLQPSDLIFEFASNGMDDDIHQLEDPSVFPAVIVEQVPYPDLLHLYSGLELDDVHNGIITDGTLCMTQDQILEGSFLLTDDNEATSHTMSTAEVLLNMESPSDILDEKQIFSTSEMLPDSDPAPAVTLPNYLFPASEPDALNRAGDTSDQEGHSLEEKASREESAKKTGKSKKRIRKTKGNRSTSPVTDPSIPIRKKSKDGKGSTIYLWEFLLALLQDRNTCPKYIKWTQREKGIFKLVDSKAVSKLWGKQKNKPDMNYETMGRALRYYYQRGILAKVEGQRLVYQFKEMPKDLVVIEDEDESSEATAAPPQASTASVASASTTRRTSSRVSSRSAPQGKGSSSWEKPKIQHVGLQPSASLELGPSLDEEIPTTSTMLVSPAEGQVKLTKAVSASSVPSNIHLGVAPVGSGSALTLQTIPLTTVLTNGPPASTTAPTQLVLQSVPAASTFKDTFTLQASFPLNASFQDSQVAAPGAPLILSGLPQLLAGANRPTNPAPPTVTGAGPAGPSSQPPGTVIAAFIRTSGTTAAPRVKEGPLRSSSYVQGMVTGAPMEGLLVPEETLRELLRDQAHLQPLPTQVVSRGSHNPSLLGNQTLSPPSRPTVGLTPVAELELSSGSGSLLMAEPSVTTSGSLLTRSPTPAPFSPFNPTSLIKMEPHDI
# Chain of ELF1 (P32519 whole entry): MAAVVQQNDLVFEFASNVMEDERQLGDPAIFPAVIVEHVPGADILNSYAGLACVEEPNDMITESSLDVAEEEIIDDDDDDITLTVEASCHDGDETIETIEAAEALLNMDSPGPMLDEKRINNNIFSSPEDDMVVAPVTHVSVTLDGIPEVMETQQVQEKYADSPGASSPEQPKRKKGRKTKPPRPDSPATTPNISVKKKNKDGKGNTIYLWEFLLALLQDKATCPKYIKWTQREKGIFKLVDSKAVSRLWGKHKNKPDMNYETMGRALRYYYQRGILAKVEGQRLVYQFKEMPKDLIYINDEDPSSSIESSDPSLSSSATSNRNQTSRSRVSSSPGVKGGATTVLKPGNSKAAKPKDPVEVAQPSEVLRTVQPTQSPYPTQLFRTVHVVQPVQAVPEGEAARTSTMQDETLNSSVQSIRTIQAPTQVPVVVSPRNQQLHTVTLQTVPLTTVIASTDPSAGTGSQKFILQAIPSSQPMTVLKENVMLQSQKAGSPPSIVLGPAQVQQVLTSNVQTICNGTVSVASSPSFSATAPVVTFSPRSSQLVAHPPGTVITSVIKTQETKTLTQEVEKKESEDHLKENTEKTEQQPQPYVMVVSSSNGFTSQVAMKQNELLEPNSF
# Chain of ETV6 (P41212 whole entry): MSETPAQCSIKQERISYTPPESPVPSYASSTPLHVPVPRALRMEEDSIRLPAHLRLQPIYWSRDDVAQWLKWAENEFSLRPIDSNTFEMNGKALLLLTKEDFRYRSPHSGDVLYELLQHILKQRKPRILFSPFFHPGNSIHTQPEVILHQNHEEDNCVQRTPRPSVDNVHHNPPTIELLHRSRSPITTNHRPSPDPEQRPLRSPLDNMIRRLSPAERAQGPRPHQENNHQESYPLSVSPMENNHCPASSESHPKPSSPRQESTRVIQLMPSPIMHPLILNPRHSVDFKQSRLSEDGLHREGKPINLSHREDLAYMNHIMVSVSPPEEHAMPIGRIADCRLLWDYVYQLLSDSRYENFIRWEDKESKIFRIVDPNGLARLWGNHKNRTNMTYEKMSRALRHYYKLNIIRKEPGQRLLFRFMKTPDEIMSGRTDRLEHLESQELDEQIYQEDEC
# Chain of ETV1 (P50549 whole entry): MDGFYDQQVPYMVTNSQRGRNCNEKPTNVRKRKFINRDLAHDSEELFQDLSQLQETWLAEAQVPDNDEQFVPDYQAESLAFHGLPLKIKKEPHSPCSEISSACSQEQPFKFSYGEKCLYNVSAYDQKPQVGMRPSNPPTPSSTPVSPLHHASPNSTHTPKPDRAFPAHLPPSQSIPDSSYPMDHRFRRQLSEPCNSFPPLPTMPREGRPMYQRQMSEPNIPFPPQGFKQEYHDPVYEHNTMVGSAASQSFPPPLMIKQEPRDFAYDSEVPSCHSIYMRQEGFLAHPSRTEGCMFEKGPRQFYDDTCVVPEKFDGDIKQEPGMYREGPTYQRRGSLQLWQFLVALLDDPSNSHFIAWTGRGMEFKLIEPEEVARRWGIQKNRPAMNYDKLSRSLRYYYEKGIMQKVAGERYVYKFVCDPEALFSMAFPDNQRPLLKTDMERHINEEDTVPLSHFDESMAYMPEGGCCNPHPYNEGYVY
# Chain of SPIB (Q01892 whole entry): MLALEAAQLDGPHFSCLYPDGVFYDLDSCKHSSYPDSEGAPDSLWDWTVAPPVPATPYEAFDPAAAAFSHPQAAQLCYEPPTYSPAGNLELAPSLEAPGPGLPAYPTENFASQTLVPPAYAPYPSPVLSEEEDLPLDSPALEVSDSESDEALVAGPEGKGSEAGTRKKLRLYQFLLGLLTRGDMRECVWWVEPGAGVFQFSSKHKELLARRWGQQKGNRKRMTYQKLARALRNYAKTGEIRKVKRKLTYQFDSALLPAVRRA
sequence,measurement,setting,value
GCTTGT,binding signal,FLI1,"1.22 fold enrichment (6-mer frequency, TF over GST control)"
same,binding signal,GABPA,"1.08 fold enrichment (6-mer frequency, TF over GST control)"
same,binding signal,ERG,"1.05 fold enrichment (6-mer frequency, TF over GST control)"
same,binding signal,ELF1,"1.11 fold enrichment (6-mer frequency, TF over GST control)"
same,binding signal,EHF,"1.13 fold enrichment (6-mer frequency, TF over GST control)"
same,binding signal,SPI1,"1.15 fold enrichment (6-mer frequency, TF over GST control)"
same,binding signal,SPIB,"1.13 fold enrichment (6-mer frequency, TF over GST control)"
same,binding signal,ELK3,"1.12 fold enrichment (6-mer frequency, TF over GST control)"
same,binding signal,FEV,"1.02 fold enrichment (6-mer frequency, TF over GST control)"
same,binding signal,ETV5,"1.2 fold enrichment (6-mer frequency, TF over GST control)"
same,binding signal,SPIC,"1.26 fold enrichment (6-mer frequency, TF over GST control)"
same,binding signal,ELF4,"1.07 fold enrichment (6-mer frequency, TF over GST control)"
same,binding signal,ETV1,"1.13 fold enrichment (6-mer frequency, TF over GST control)"
same,binding signal,ERF,"1.18 fold enrichment (6-mer frequency, TF over GST control)"
same,binding signal,ETV3L,"1.02 fold enrichment (6-mer frequency, TF over GST control)"
same,binding signal,ETS2,"1.07 fold enrichment (6-mer frequency, TF over GST control)"
same,binding signal,ETV3,"1.11 fold enrichment (6-mer frequency, TF over GST control)"
same,binding signal,ETV6,"1.02 fold enrichment (6-mer frequency, TF over GST control)"
